Hits are enriched below; roughly 15% of the tested compounds scored in any of these assays.
HCV inh – inhibitors of hepatitis C virus infection; Huh7.5.1 HCVcc-Cre infection, luciferase reporter, 44 h; Potency, µM (doses to about 41.8 µM), inactives show at the top dose activity change, negative = inhibition, usual class: inhibitors; hit rate 3.4% among 340,000; AID 651820; further: potency means the concentration at half of the fitted maximal effect; on the % scale 0 is the no-effect control and ±100 the full control effect
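Seed cells (1,000/well) for 4 h; treat with compound and infect with HCVcc-Cre, moi about 0.5. Incubate 44 h, then detect luciferase activity.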
HCMV inh – inhibitors of human cytomegalovirus; HFF cells, HCMV-luciferase reporter, 72 h; stronger effect = lower value; activity change, negative = inhibition, % at 57.5 µM; hit rate 4.5% among 410,000; AID 1259415; in the data active means activity change below about -60%; inconclusive means no clear call, values can overlap the other calls; inactive means above about -39%; further: on the % scale 0 is the no-effect control and ±100 the full control effect
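Compounds were evaluated in HFFs infected with an HCMV luciferase reporter virus (MOI 1 PFU/cell). Luciferase in lysates collected 72 h post infection served as the replication measure.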
Sm TGR inh – inhibitors of Schistosoma mansoni thioredoxin glutathione reductase; Q962Y6; purified TGR, DTNB reduction, TNB absorbance 405 nm; Potency, µM (titrated, usually from 114 µM), without a hit: top-dose activity change, negative = inhibition, most hits filed as inhibitors; hit rate 3% among 360,000; AID 485364; further: potency means the concentration at half of the fitted maximal effect; on the % scale 0 is the no-effect control and ±100 the full control effect; nearly all actives have a fitted effect of over 60% in size
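TGR 20 nM + NADPH 100 uM (dispensed conc.), cpd preinc 15 min RT; start with NADPH (500 uM addition) then DTNB (15 mM addition). Kinetic TNB absorbance, 405 nm filter. Four-parameter Hill fit across titration.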
Pf growth 48h – inhibits P. falciparum growth in the first generation, 48 h. P. falciparum luciferase growth in erythrocytes, 48 h. Potency, µM (series often up to 28.7 µM), for the others: at the highest dose activity change, negative = inhibition, most hits filed as inhibitors. hit rate 5.9% among 310,000; further: potency means the concentration at half of the fitted maximal effect; on the % scale 0 is the no-effect control and ±100 the full control effect
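Firefly luciferase activity from engineered P. falciparum reports growth; inhibitors lower the luminescent signal. Cultures contained 2% hematocrit erythrocytes at 0.1% final parasitemia.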
SARS PLP yeast – inhibitors of SARS-CoV papain-like protease in yeast. S. cerevisiae expressing SARS-CoV PLpro, growth rescue. Potency, µM (highest dose often 32.9 µM), inactives show at the top dose activity, positive = growth rescue, hits mostly activators. hit rate 0.19% among 330,000. AID 485353; calls by dose curve; further: potency means the concentration at half of the fitted maximal effect; 0% is about no effect; nearly all actives have a fitted effect of over 55% in size
Pf growth 96h – inhibits malaria parasite growth, 96 h; P. falciparum luciferase reporter growth, 96 h; Potency, µM (titrated, usually from 28.7 µM), for inactives: at the highest dose activity change, negative = inhibition, actives largely listed as inhibitors; hit rate 6.9% among 320,000; further: potency means the concentration at half of the fitted maximal effect; on the % scale 0 is the no-effect control and ±100 the full control effect
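Delayed-death screen, second-generation endpoint: infected erythrocytes, 2% hematocrit, 0.05% parasitemia final; 96 hours at 37 C, 5% CO2; luciferase detection reagent; luminescence decrease equals reduced growth.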
* = called active by the depositor; ? = inconclusive; . = no result given. Unless noted, the call rests on the fitted dose curve; in most records, active means well fitted curve in the direction sought with a large enough effect; inconclusive means small, poorly fitted or top-dose-only effect, or another doubt; inactive means no such curve, though single readings can be large; an effect the other way counts as inactive or inconclusive.

SMILES | HCV inh | HCMV inh | Sm TGR inh | Pf growth 48h | SARS PLP yeast | Pf growth 96h
COc1ccc(C2=C(C=C(C#N)C#N)C(c3ccccc3C)c3ccccc3O2)cc1OC (stereo unspecified) | ? | -11 | -30% | 9.3µM* | 11% | ?
Brc1ccc(Nc2c3c(nc4nncn24)CCC3)cc1 | . | 4 | 35µM* | . | . | .
Cc1ccc(-c2c(C#N)c(N)nc3c2CCCC3)o1 | ? | 4 | 25µM* | 10µM* | 1% | ?
Cc1onc(-c2ccccc2)c1C(=O)OCC(=O)Nc1ccc2c(c1)OCO2 | ? | 7 | 0% | ? | -4% | ?
Cc1ccc2c(c1)c1c3n2CCN(C(=O)CCl)C3CCC1 (stereo unspecified) | 22µM* | -19 | 22µM* | ? | 7% | ?
COc1ccc(S(=O)(=O)N2CCN(CC(=O)N3CCc4ccccc4C3)CC2)cc1OC | ? | -12 | -22% | ? | 2% | 9.3µM*
N#Cc1nc(COc2ccccc2Cl)oc1NCCc1ccccc1 | . | 1 | -24% | . | . | .
CCCNC(=O)c1ccc(N2CCC3(CC2)CC(c2cccc(Br)c2)=NO3)c(NC(=O)c2ccccc2)c1 | -23% | -15 | 7% | 9.3µM* | 4% | 12µM*
COc1cccc(C(=O)OCC(=O)Nc2cc(C)c(C)cc2[N+](=O)[O-])c1 | 3% | 21 | 1% | 10% | -5% | -12%
COC(=O)c1sccc1NC(=O)Nc1ccc(C)cc1 | 9% | 31 | -10% | 190% | -10% | 2%
COc1cccc(C(=O)N2CCCC(c3nc(-c4cccs4)no3)C2)c1 (stereo unspecified) | -21% | -103* | 5% | 12% | 3% | 9.3µM*
CC(=O)Nc1c(C(N)=O)oc2ccc(Cl)cc12 | 2% | 18 | 11% | 22% | 3% | 0%
COC(=O)C1=C(COc2ccccc2)NC(=O)NC1c1ccc(Cl)cc1 (stereo unspecified) | -9% | -15 | . | . | . | .
COCc1cc(C)nc2sc(C(=O)Nc3ccccc3F)c(N)c12 | 10µM* | -14 | -5% | 7% | 0% | ?
COc1ccc(C2C(C#N)=C(N)Oc3cc(C)n(Cc4ccco4)c(=O)c32)cc1 (stereo unspecified) | 2% | -10 | 32µM* | 12% | 10% | .
Nc1ccc(C(=O)N2CCCC2)cc1CS(=O)(=O)c1ccc(Cl)cc1 | -10% | -24 | 1% | 0% | 0% | 8%
COc1ccc(C(=O)Nc2ccc3c(c2)OCCO3)cc1S(=O)(=O)N1CCOCC1 | ? | 48 | -5% | ? | -17% | 10µM*
COc1ccc2o/c(=N\O)c(C(=O)Nc3ccc(C)cc3)cc2c1 | 10µM* | 16 | 0% | -2% | 0% | 20%
COc1cc(/C=N/n2cnnc2)ccc1OCc1ccccc1 | 16% | -25 | 26% | -12% | -9% | 0%
CCc1c(C)sc2c1CCN(Cc1cccc(OC)c1)C2c1ccccc1 (stereo unspecified) | . | -86* | 31% | . | . | .
COc1cccc(NCc2ccc([N+](=O)[O-])s2)c1 | 0% | 30 | -15% | -27% | -3% | 0.33µM*
Cn1c(CN2CCCC2)nc2cc(NC(=O)COc3ccc([N+](=O)[O-])cc3)ccc21 | -24% | -4 | 1% | 13µM* | -35% | ?
CC(=O)c1ccc(N2CCN(C(=O)c3nn(Cc4ccccc4)c(=O)c4ccccc34)CC2)cc1 | ? | 5 | -1% | 3.7µM* | -3% | -4%
COc1ccc(-n2c(=O)[nH]c3cc(C(=O)NCCc4ccccc4)ccc3c2=O)cc1OC | -17% | 12 | -6% | ? | 2% | 10%

From PubChem
